Consider 73 compounds from PubChem BioAssay AID686978 (National Center for Advancing Translational Sciences (NCATS), 2013).

The whole screen tested about 420,000 compounds, of which about 64,000 (15%) were called active. Not shown: some 27% with an inconclusive outcome. The call rests on the fitted dose curve; in most records, active means well fitted inhibition curve with a large enough effect; inconclusive means small, poorly fitted or top-dose-only effect; inactive means flat fitted curve, though single readings scatter. Only a sample is shown. A call without a number means that no potency is given here.
Potency means the concentration at half of the fitted maximal effect.

This assay is described as follows: qHTS for Inhibitors of human tyrosyl-DNA phosphodiesterase 1 (TDP1): qHTS in cells in absence of CPT. Further: nearly all actives have a fitted effect of over 55% in size. As to conditions: DT40 Tdp1-/- hTDP1 cells, no CPT, ATP luminescence, 48 h; activity change, negative = growth inhibition: at 46.2 µM (top of the series). The essentials:
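Growth of hTDP1-complemented DT40 Tdp1-knockout cells is measured by ATP luminescence after at least 48 hr compound exposure at 37 °C, with DMSO substituting for the 20 nM CPT used in the parallel screen.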
(Quantitative high-throughput screening tests each substance at several concentrations.)
`O=C(CC[C@H]1O[C@@H](n2ccc(=O)[nH]c2=O)[C@H](O)[C@@H]1O)N[C@H](Cc1ccccc1)C(=O)NCCCN1CCCC1=O`: the Potency result was “inactive”. Regarding `Cc1ccc(CCC(=O)Nc2ncc(Cc3cc(Cl)ccc3Cl)s2)o1`, the Potency was 0.58 µM (active). `COc1ccc(NC(=O)NN2CCN(C)CC2)c(OC)c1`: the Potency entry was “inactive”. Regarding `COC(=O)Nc1ncc(CN2C(=O)c3ccccc3C2=O)s1`, the Potency result was “inactive”. For `Cc1ccc(CCNC(=O)c2ccc3c(c2)nc2n3CCC(C)C2)cc1` (stereo not drawn), the Potency entry is “inactive”. With `COc1cc(/C=C/C(=O)OCC(=O)NC(=O)NCc2ccccc2)ccc1OCC#N`, the Potency result is “inactive”. Regarding `CC(=O)c1ccc(NC(=O)COc2ccccc2-c2nc(-c3ccccc3)no2)cc1`, the Potency entry is “inactive”. In the case of `Cc1ccc(SCC(=O)NC(=O)NCc2ccco2)c(C)c1`, the Potency entry was “inactive”. Take `Brc1ccc(C2CC(c3ccccc3)=Nc3ccccc3N2)cc1` (stereo not drawn): the Potency is 23.1 µM (active). For `O=C(c1ccc2c(c1)N(Cc1ccccc1)C(=O)c1ccccc1S2(=O)=O)N1CCC(Cc2ccccc2)CC1`, the Potency is 5.8 µM (active). As to `COc1ccccc1N1CCN(c2ncnc3sc(C)c(-c4ccccc4)c23)CC1`, the Potency entry is “inactive”. For the compound `COc1ccc(-c2[nH]ncc2CN(C)Cc2cccnc2)c(F)c1`, the Potency result is “inactive”. In the case of `CCCc1cc(=O)[nH]c(SCc2ccc(C#N)cc2)n1`, the Potency entry is “inactive”.

`O=C(O)C1C2C=CC(C2)C1C(=O)NCc1ccccc1` (stereo not drawn): the Potency result is “inactive”. `COc1ccc(N=Nc2c(-c3ccc(OC)cc3)[nH]oc2=O)cc1`: the Potency entry is “inactive”.

For the compound `CCCC(C)n1[nH]c(=O)c2c(C)cc(C)nc21` (stereo not drawn), the Potency result was “inactive”. The value for `CCOc1ccc(C(=O)COC(=O)c2ccc(-n3cnnn3)cc2)cc1` was “inactive”; that for `COc1ccc(C(=O)Nc2ccc(NC(=O)C(C)C)nc2)cc1` was “inactive”. As for `c1ccc(Nc2nc(N3CCOCC3)c3ccccc3n2)cc1`, the Potency was 16.4 µM (active). For the compound `CCOC(=O)C1CCCN(S(=O)(=O)c2ccc3c(c2)C(C)(C)C(=O)N3C)C1` (stereo not drawn), the Potency result is “inactive”. Turning to `CCO/C([O-])=N/c1c[n+](N2CCOCC2)no1`, the Potency entry is “inactive”. For the compound `CC(C)N(C(=O)Cn1cc(S(=O)(=O)CC(=O)N2CCOCC2)c2ccccc21)C(C)C`, the Potency result is “inactive”. Take `COc1cc(C(=O)Nc2ccc(OCc3cc(=O)n4ccc(C)cc4n3)cc2)cc(OC)c1OC`: the Potency entry is “inactive”. For `COCC(=O)Nc1cc(C(=O)N2CCCC(c3ccccc3)CC2)c2c(c1)nc(-c1ccncc1)n2C` (stereo not drawn), the Potency result was “inactive”. Under `Cc1ccc(N(C(=O)c2ccc(CN3CCOCC3)o2)C(C(=O)NCCC(C)C)c2cccs2)c(C)c1` (stereo not drawn) stands “inactive”; under `COc1cc(/C=C2\CCCc3c2nc2ccccc2c3C(=O)O)cc(Cl)c1O`, “inactive”; under `Cn1nc(C(=O)OCC(=O)N(Cc2ccccc2)C(C)(C)C)c2ccccc2c1=O`, “inactive”. In the case of `COc1ccc(C)cc1NC(=O)NCCCCc1ccccc1`, the Potency entry is “inactive”. The value for `CNCCCOc1cc2nc(N3CCCN(C)CC3)nc(NC3CCN(C)CC3)c2cc1OC` was “inactive”. Take `Cc1ccc(Cn2c(SCC(=O)N/N=C/c3ccccc3OCC(=O)O)nc3ccccc32)cc1`: the Potency result is “inactive”. `CC(=O)N1C(=O)/C(=C2\SC(=S)N(NC(=O)c3ccc(O)cc3)C2=O)c2ccccc21`: the Potency result was “inactive”. On to `COc1ccccc1N1CCN(C(=O)c2c(-c3c(Cl)cccc3Cl)noc2C)CC1`, for which the Potency is 20.6 µM (active).

With `COC(=O)c1ccc(NC(=O)CSc2nncn2-c2cccnc2)cc1`, the Potency entry is “inactive”.

With `CCC(=O)Nc1ccc2nn(-c3ccc(F)cc3)nc2c1`, the Potency result is “inactive”. Under `CC(=O)c1cccc(NC(=O)C2CCCN(S(=O)(=O)c3cccc4nonc34)C2)c1` (stereo not drawn) stands “inactive”; under `CCC(CC)C(=O)Nc1ccc(S(=O)(=O)Nc2nccs2)cc1`, “inactive”. For the compound `Cc1sc2ncnc(SCC(=O)Nc3ccc(CN4CCCC4)cc3)c2c1C`, the Potency result was “inactive”. As to `O=c1c(NCc2cccs2)nccn1-c1ccccc1`, the Potency result was “inactive”. On to `O=C(NNC(=S)Nc1ccc(F)cc1)[C@H]1C[C@@H]1c1ccccc1`, for which the Potency entry is “inactive”.

Regarding `Cn1nccc1CNC(=O)c1ccnn1C`, the Potency result is “inactive”. On to `CCOc1cc(/C=N/O)cc(Br)c1OC`, for which the Potency result was “inactive”. In the case of `Cc1ccc(S(=O)(=O)N2CCN(C)CC2)cc1C(=O)NC1CCCCC1`, the Potency result is “inactive”. Under `CCN1CCN(C(=O)c2cc3cc4ccc(OC)cc4nc3s2)CC1` stands “inactive”.

For the compound `Cc1cc(C)nc(NC(=O)Nc2ccccc2C(F)(F)F)n1`, the Potency was 18.4 µM (active).

Turning to `O=C(OCC(=O)N1CCCCC1)c1ccc(OC(F)(F)F)cc1`, the Potency result was “inactive”. On to `Cc1sc2nc(SCC(N)=O)n(C)c(=O)c2c1C`, for which the Potency entry was “inactive”. Consider `O=C(Nc1ccc2c(c1)nc1n2CCCCC1)c1cc(S(=O)(=O)N2CCOCC2)ccc1Cl`, for which the Potency is 14.6 µM (active).

In the case of `COc1ccc(NC(=O)CCc2nnc3n(CC(C)C)c(=O)c4ccccc4n23)cc1OC`, the Potency result is “inactive”.

Take `O=C1CCC[C@@H]2CC(N3CCCCC3)C[C@@H]3CCN1[C@H]23` (stereo partly drawn): the Potency result was “inactive”.

With `Cc1cc([N+](=O)[O-])c(-c2ccc(/C=N/n3cnnc3)o2)cc1Cl`, the Potency result was “inactive”. For the compound `C=CCn1c(SCC(=O)NCC2CCCO2)nc2sc(C)c(C)c2c1=O` (stereo not drawn), the Potency result was “inactive”.

In the case of `COc1ccc(C2Nc3ccc(NC(=O)COC(C)=O)cc3C(=O)N2Cc2ccccc2)cc1COc1ccc(NC(C)=O)cc1` (stereo not drawn), the Potency is 12.6 µM (active).

Take `Cc1ccc(C(=O)N(CC(=O)NC2CCCC2)c2ccc(F)cc2)s1`: the Potency result was “inactive”. Regarding `Cc1ccc(C)c(SCc2nc3sc(C(=O)O)c(C)c3c(=O)[nH]2)c1`, the Potency entry is “inactive”. For `CC1CC(=O)Nc2ccccc2N1S(=O)(=O)c1cccs1` (stereo not drawn), the Potency result is “inactive”. In the case of `Cc1cccc(-n2nc3c(c2NC(=O)c2ccc(Br)o2)CSC3)c1C`, the Potency entry was “inactive”. Under `CC(C)Cn1c(N2CCN(C(=O)/C=C/c3ccccc3)CC2)nc2ccccc21` stands 9.2 µM (active); under `CCOC(=O)c1sc(=NC(=O)c2ccc(Br)cc2)n(C)c1C`, “inactive”; under `COc1ccnc(Oc2ccccc2)n1`, “inactive”. On to `COC(=O)c1ccc(OC)c(Cn2c(=O)n(Cc3ccccc3)c(=O)c3c2c2cc(OC)ccc2n3C)c1`, for which the Potency result was “inactive”. The value for `CN(c1ccccc1)S(=O)(=O)c1ccc(Cl)c(C(=O)OCC(=O)N2CCOCC2)c1` was “inactive”; that for `C=CCOC(=O)C1=C[C@@H](c2ccccc2)C[C@@H](OCc2ccc(CO)cc2)O1` was “inactive”. With `COCCCNC(=O)C1CC(=O)N(CCc2ccccc2)C1` (stereo not drawn), the Potency result is “inactive”. Regarding `S=c1[nH]nc(-c2cccnc2)n1/N=C/C(Cl)=C\c1ccccc1`, the Potency was 23.1 µM (active). As to `COCCNC(=O)Cn1cc2c(n1)CCCCC2`, the Potency result is “inactive”.

Consider `CC(=O)OC(C)C[N+](C)(C)C` (stereo not drawn), for which the Potency result was “inactive”.

Take `CCOc1ccc(C(C)C)cc1S(=O)(=O)n1nc(C)cc1C`: the Potency is 13 µM (active). On to `COc1ccccc1OCC(=O)Nc1c2c(nn1-c1ccc(F)cc1)CS(=O)(=O)C2`, for which the Potency result is “inactive”. In the case of `O=C(NNC(=S)Nc1ccc(Br)cc1Cl)c1ccco1`, the Potency entry is “inactive”.

In the case of `Cc1onc(C(=O)Nc2ccc3c(c2)OCO3)c1[N+](=O)[O-]`, the Potency result was “inactive”. Turning to `Cc1cccc(OCCCC(=O)Nc2ccc(S(=O)(=O)N3CCCC3)cc2)c1`, the Potency is 18.4 µM (active). As for `Nc1c(-c2ccc(F)cc2)cnc2ncnn12`, the Potency result is “inactive”. Take `O=C(Nc1ccccc1-c1nnn(CC(=O)N2CCN(c3ccccc3)CC2)n1)c1cccs1`: the Potency was 23.1 µM (active).
